These results are taken from PubChem BioAssay (Tox21).

“And” between values parts separate entries of the source, which are not always exact repeats. Equal values may be shown once. Results filed as inconclusive are left out. Where a call stands in place of a potency, no number is given. More than one record can exist for a structure, and the calls need not agree. Unmarked numbers belong to inactive results. The source made the active and inactive calls. Calls follow the shape of the dose curve; as a rule, active = well fitted activation curve with a large enough effect in the repeat runs; inconclusive = weak or mixed curves, or effect the other way; inactive = no such curve, though single readings can be large or run the other way.
Potency is read from the fitted curve at half-maximal effect.

One test is described as follows: qHTS assay to identify small molecule agonists of the retinoic acid receptor (RAR) signaling pathway (AID 1159553). The following applies: C3RL4 RARE luciferase reporter, agonist, 6 h; activation: at 73.3 µM (top of the series) unless noted. The source says: National Center for Advancing Translational Sciences [NCATS] NIH Chemical Genomics Center [NCGC] U.S. Environmental Protection Agency [EPA] National Institutes of Environmental Health Sciences [NIEHS] National Toxicology Program [NTP] Assay overview: All-trans Retinoic acid (atRA) is the potent natural metabolite of retinol and plays an important role in normal embryonic development and maintenance of cellular phenotype in adult animals. atRA is the activating ligand for the retinoic acid receptors (RARs) which form heterodimers with retinoid X receptors (RXRs) on the retinoic acid response element (RARE). Through activation of the RAR/RXRs nuclear receptors, atRA regulates the transcription of a large number of protein-coding genes and regulatory RNAs. Intracellular levels of atRA are controlled by the retinol signaling pathway (RSP) that regulates the biosynthesis and catabolism of atRA to maintain physiological levels. Chemicals that interfere with the RSP can cause abnormal intracellular levels of atRA and therefore are potential developmental toxicants. To assess compounds for the potential adverse effect on embryonic development through interfering with retinol signaling, a cell-based RARE luciferase reporter gene assay was used. C3RL4 cell line (OARSA/CFSAN/FDA, Laurel, MD) was used to screen Tox21 10K compound library for identifying activators of the RSP.
Assay Protocol Summary: C3RL4 cells were seeded at 1,000/well in 5 uL of assay medium into white solid 1,536-well tissue culture plates (Greiner Bio-One North America Inc. Monroe, NC) using a Multidrop Combi (Thermo Scientific, Waltham, MA) dispenser. After incubation at 37 C and 5% CO2 for an overnight, 23 nL of compounds dissolved in DMSO, positive control or DMSO only were transferred by a Pintool station (Kalypsys, San Diego, CA). After 6 hr incubation at 37 C and 5% CO2, 5 uL of Amplite Luciferase reagent (AAT Bioquest Inc. Sunnyvale, CA) was added to each assay plate using a Flying Reagent Dispenser (FRD) (Aurora Discovery, San Diego, CA). Luminescence was quantified on a ViewLux plate reader (PerkinElmer, Waltham, MA) after 30 min incubation at room temperature.
`CC1=CC(=O)CC(C)(C)C1`: the Potency entry was “inactive”.
For the molecule `COc1cc(NC(=O)CC(C)=O)c(OC)cc1Cl`, the Potency entry is “inactive”.
In the case of `Cc1ccc(C(C)C)cc1`, the Potency result is “inactive”.
In the case of `NC1CCCCC1N` (stereo not given), the Potency entry is “inactive”.
`Cc1ccc(C)c(S(=O)(=O)O)c1`: the Potency result was “inactive”.
Turning to `C=C(CC(=O)O)C(=O)O`, the Potency entry is “inactive”.
On the same count and under the same terms, the result for `CC/C=C(\C(=O)N[C@@H]1C(=O)N2C(C(=O)OCOC(=O)C(C)(C)C)=C(COC(N)=O)CS[C@H]12)c1csc(N)n1` reads “inactive”; that for `CS(=O)(=O)c1ccc(Cl)cc1`, “inactive”.
For `C[n+]1ccn(CCO)c1`, the Potency entry is “inactive”.
Consider `OCCOCCOCCOCCOCCO`, for which the Potency entry is “inactive”.
In the case of `O=C(O)C1=NN(c2ccc(S(=O)(=O)O)cc2)C(=O)C1`, the Potency result is “inactive”.
With `O=C1C(N(CO)C(=O)NCO)N(CO)C(=O)N1CO` (stereo not given), the Potency result was “inactive”.
For the molecule `CC(=O)OC/C=C(\C)CCC=C(C)C`, the Potency result is “inactive”.
Regarding `O=c1c(O)c(-c2ccc(O)c(O)c2)oc2cc(O)cc(O)c12`, the Potency is 61.2 µM (active).
On to `COc1ccc([C@@H]2CC(=O)c3c(O)cc(O[C@@H]4O[C@H](CO[C@@H]5O[C@@H](C)[C@H](O)[C@@H](O)[C@H]5O)[C@@H](O)[C@H](O)[C@H]4O)cc3O2)cc1OC`, for which the Potency entry was “inactive”.
Consider `C[Si](C)(C)N[Si](C)(C)C`, for which the Potency result is “inactive”.
With `CCOC(=O)c1ccc(O)cc1`, the “activation” value was 2.77%.
Regarding `CO[Si](CCCNCCN)(OC)OC`, the Potency result was “inactive”.
As for `Nc1cccc(C(F)(F)F)c1`, the Potency result is “inactive”.
In the case of `COC(=O)/C=C\C(=O)OC`, the Potency entry is “inactive”.
For `O=c1n(CCCN2CCN(c3cccc(Cl)c3)CC2)nc2ccccn12`, the Potency entry is “inactive”.
With `N#CCC(=O)O`, the “activation” value is -1.73%.
In the case of `NCCNCCNCCN`, the Potency result is “inactive”.
The same measure, in the same setting: the result for `Nc1cccc(N)n1` reads “inactive”.
Same read-out and setting: the result for `CCCOC(=O)NCCCN(C)C` reads “inactive”.
Consider `Cc1cc(C)c(O)c(C)c1`, for which the Potency entry was “inactive”.
Same read-out and setting: the result for `CCCCCCCCCCCC(=O)N(C)CC(=O)O` reads “inactive”.
As to `CN1Cc2c(N)cccc2C(c2ccccc2)C1` (stereo not given), the Potency entry was “inactive”.
As for `O=C(Cl)c1ccc(C(=O)Cl)cc1`, the Potency entry is “inactive”.
As for `CN1CCCC1=O`, the activation was -0.377% [at 94.8 µM] (active).
With `O=Cc1ccc(CO)o1`, the Potency entry is “inactive”.
Same read-out and setting: the result for `OB(O)O` reads “inactive”.
For the molecule `CCCCC(=O)O`, the “activation” value is -0.0394% [at 94.8 µM].
With `c1cnc2c(c1)ccc1cccnc12`, the Potency was 2.19 µM (active) and 9.69 µM (active) and 2.73 µM (active).
`CCCCCCCCC(=O)O`: the Potency entry is “inactive”.
`Cc1ccc([N+](=O)[O-])cc1N`: the Potency entry is “inactive”.
Regarding `Cc1ccncc1`, the Potency result is “inactive”.
In the case of `CC(=O)OC[C@H]1O[C@@](COC(C)=O)(O[C@H]2O[C@H](COC(C)=O)[C@@H](OC(C)=O)[C@H](OC(C)=O)[C@H]2OC(C)=O)[C@@H](OC(C)=O)[C@@H]1OC(C)=O`, the Potency entry was “inactive”.
Same read-out and setting: the result for `CC(C=O)Cc1ccc(C(C)(C)C)cc1` (stereo not given) reads “inactive”.

Still in this test, the particulars now being: C3RL4 RARE luciferase reporter, agonist, 6 h; at 73.3 µM (top of the series).
As to `CN1CCCC1=O`, the activation was 0.131%.
